An excerpt weighted towards active compounds, which were near 12% of everything screened.
Arbovirus inh: antivirals against arbovirus infection, primary screen, cell-based, full library, 10K replicate subset. inhibition, % at 10 µM. 200,000 compounds, 0.37% hits. arbovirus infection cell-based antiviral screen; in the data active means inhibition above about 30%
CHOP inh: inhibitors of CHOP promoter induction, primary screen, cell-based, unfolded protein response, luciferase reporter; CHO-K1 CHOP-promoter luciferase, tunicamycin-induced, 15-18 h; inhibition, % at 10 µM; 220,000 compounds, 3.8% hits; AID 2732, 2010;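 active means compounds that reduced the stress-induced luciferase reporter signal by more than about 70% of percent inhibition, limit read from the data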;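 further: 0% = tunicamycin plus vehicle and 100% = wells without tunicamycin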
Lmaj promast: Leishmania major promastigote growth inhibition, primary screen; Leishmania major promastigotes, resazurin fluorescence viability; inhibition, % at 10 µM; 200,000 compounds, 9% hits; in the data active means inhibition above about 50%;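 further: promastigotes grown with compound for 44 hours at 28 °C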
WT yeast gro inh: growth inhibition of WT strain, primary screen, mitochondrial fusion inhibitor project, WT and mutant strains, chemical genetic. inhibition, % at 10 µM. AID 1362, 2008. mitochondrial fusion phenotypic screen. 190,000 compounds, 2.1% hits; in the data active means inhibition above about 58%; tested in S. cerevisiae
Active calls of the source: *; . = no result given.

SMILES | Arbovirus inh | CHOP inh | Lmaj promast | WT yeast gro inh
Cc1cc(N=Cc2c(O)n(-c3ccc4c(c3)OCO4)c(=O)c3ccccc23)ccn1 | 12.2 | 93.8* | 14.3 | 12.1
CCOC(=O)n1c(=O)n(Cc2c(Cl)cccc2Cl)c2ccccc21 | 11.2 | 72.7* | 1.6 | 1.6
CCc1nnc(NS(=O)(=O)c2ccc(N3C(=O)c4ccc(C(=O)O)cc4C3=O)cc2)s1 | 0.6 | 0.8 | -14.2 | -8.2
O=[N+]([O-])c1ccc(O)c(/C=N/Nc2nn[nH]n2)c1 | 14.8 | 8.2 | -10.9 | 14.0
O=C(NCc1ccco1)C(=O)NCC(c1ccco1)N1CCOCC1 (stereo not drawn) | 0.0 | 3.0 | -2.9 | 4.0
CCC(C)OC(=O)C1=C(C)NC(=O)CC1c1ccccc1OC (stereo not drawn) | -30.7 | 16.6 | 2.5 | 3.3
Cc1cc(C(=O)NCc2ccccc2Cl)n(-c2ccccc2)n1 | . | 8.6 | . | .
CC1=CC(C)(C)N2C(=O)C3(C(C#N)=C(N)Oc4cc(C)oc(=O)c43)c3cc(C)cc1c32 (stereo not drawn) | . | . | 91.4* | .
Cc1nn(C(C)C(=O)NCc2cccs2)c(C)c1[N+](=O)[O-] (stereo not drawn) | 0.2 | 10.6 | 1.1 | -13.4
COc1ccc(CNCCC(c2ccccc2)c2ccc3c(c2)OCO3)cc1 (stereo not drawn) | -33.2 | 46.5 | 100.5* | -10.8
COC(=O)c1cccc(NC(=O)CCc2cc(OC)c(OC)c(OC)c2)c1 | 6.6 | 16.1 | 59.1* | -19.8
CCCCCCOC(=O)C(C#N)c1nc2ccccc2nc1N1CCOCC1 (stereo not drawn) | 2.5 | 94.2* | 22.2 | 14.8
Cc1cccc(NC(=O)CSc2nsc(SCC(=O)Nc3cccc(C)c3)c2C#N)c1 | -2.9 | -8.9 | 68.9* | 12.3
O=C(C1CCC(Cn2c(=S)[nH]c3ccccc3c2=O)CC1)N1CCN(c2ccccc2)CC1 (stereo not drawn) | . | . | 99.2* | .
COc1ccc(-c2nnc(-c3ccc(Br)o3)o2)cc1OC | 34.4* | 5.0 | 2.8 | 4.7
C=CCOc1cccc(CNc2cccc(C(=O)O)c2)c1 | . | -14.8 | . | .
CC(C)(CN1CCCCC1)NS(=O)(=O)c1ccc(Cl)cc1 | -1.1 | 24.2 | 90.1* | 20.1
O=C(NC1(C(F)(F)F)NC(=O)N(c2ccccc2)C1=O)c1cccs1 (stereo not drawn) | 2.1 | 24.1 | 57.0* | -11.3
O=C1/C(=C\c2ccncc2)SC(=S)N1C1CCCCC1 | 4.2 | 49.9 | 65.2* | 13.1
O=[N+]([O-])c1cc(CN2CCCC2)ccc1Sc1ccc(Cl)cc1 | 5.6 | 5.9 | 95.3* | 52.3
O=C(CSc1nnc(CNc2ccc(F)cc2)o1)OC1CCCCC1 | 8.5 | 10.2 | -2.0 | -8.8
Cc1ccc(-c2nn3c(C)nnc3s2)cc1NC(=O)c1ccc(-c2cccc(Cl)c2)o1 | -26.3 | 50.2 | 15.5 | 8.6
Cc1cc(C)c(NC(=O)/C(=C/c2ccccc2)c2ccccc2)c(C)c1 | -10.1 | 38.0 | 98.0* | 15.2
COc1cccc(-n2nnc3c(=O)n(CC(=O)Nc4cc(C)on4)cnc32)c1 | -4.3 | 13.2 | 8.5 | 2.1
CCOc1cc(C)ccc1OCc1nnc(SCC(=O)c2cccc([N+](=O)[O-])c2)n1CC | 4.4 | 10.9 | -2.7 | -12.7
SMILES | Arbovirus inh | CHOP inh | Lmaj promast | WT yeast gro inh
CC1(C)CC(N=c2cc(-c3ccccc3)oc3ccc(Cl)cc23)CC(C)(C)N1 | -33.5 | -46.7 | 100.6* | 36.2
CC(=O)c1c(C(C)=O)c(C)n(C2CCCCC2)c1C | -1.2 | 6.2 | -4.3 | 5.3
CCOC(=O)c1sc(NC(=O)CC)c(C#N)c1C | 14.4 | -4.9 | -7.1 | 7.8
O=C(Nc1ccc(F)cc1)c1cnc(-c2ccccc2)nc1-c1ccccc1 | -14.9 | 81.2* | -3.3 | 0.3
O=C(c1c[nH]c(C(=O)C(Cl)(Cl)Cl)c1)c1ccc(F)cc1Cl | -28.4 | 21.4 | 71.0* | -5.2
Cc1ccc(SCc2cc(=O)[nH]c(N3CCN(Cc4ccc5c(c4)OCO5)CC3)n2)cc1 | -8.5 | 75.2* | -6.1 | -6.9
CN(C)c1ccc(C(CNC(=O)c2ccccc2F)c2c[nH]c3ccccc23)cc1 (stereo not drawn) | 7.1 | -4.0 | 14.8 | 5.3
CCN1CCN(C(=O)C(C)Nc2cc(Cl)c(OC)cc2OC)CC1 (stereo not drawn) | 0.9 | -2.0 | 0.9 | -8.4
COc1ccc(N(C(=O)/C=C/C(=O)Nc2cc(C)on2)C(C(=O)NC2CCCC2)c2ccccc2C)cc1 (stereo not drawn) | 9.7 | 48.7 | 97.3* | -40.0
Cc1cc(C)nc(-n2nc(C)c3c(C(=O)O)cc(-c4cccc(Br)c4)nc32)n1 | . | 2.0 | . | .
CCOC(=O)c1ccc(N=c2sc(C(=O)OC)cc(=O)n2-c2ccc(C(=O)OCC)cc2)cc1 | -32.8 | 46.6 | 99.6* | 14.3
Cc1cc(C)c(-c2c(O)c3cnn(-c4ccccc4)c3[nH]c2=O)c(C)c1 | 15.9 | 4.1 | -6.7 | -11.8
CCN(CC)c1ccc(/C=C/C(=O)c2cccnc2)cc1 | -4.8 | 12.4 | 49.2 | 12.7
COc1ccc(OC)c(NC(=O)c2ccc(OC3CSC3)cc2)c1 | -11.3 | -9.6 | -1.3 | 29.2
